This is a sample that favours compounds with a hit; in the whole collection about 12% have one here.
JMJD2A Tudor inh – blocks the human JMJD2A Tudor domain; O75164; AlphaScreen JMJD2A-Tudor / H3K4me3 peptide binding; Potency, µM (titrated, usually from 114 µM), actives largely listed as inhibitors; 390,000 tested, 4.4% active; AID 504339; note: nearly all actives have a fitted effect of over 50% in size
Target sequence (O75164 whole entry, looked up, the tested form may be a part): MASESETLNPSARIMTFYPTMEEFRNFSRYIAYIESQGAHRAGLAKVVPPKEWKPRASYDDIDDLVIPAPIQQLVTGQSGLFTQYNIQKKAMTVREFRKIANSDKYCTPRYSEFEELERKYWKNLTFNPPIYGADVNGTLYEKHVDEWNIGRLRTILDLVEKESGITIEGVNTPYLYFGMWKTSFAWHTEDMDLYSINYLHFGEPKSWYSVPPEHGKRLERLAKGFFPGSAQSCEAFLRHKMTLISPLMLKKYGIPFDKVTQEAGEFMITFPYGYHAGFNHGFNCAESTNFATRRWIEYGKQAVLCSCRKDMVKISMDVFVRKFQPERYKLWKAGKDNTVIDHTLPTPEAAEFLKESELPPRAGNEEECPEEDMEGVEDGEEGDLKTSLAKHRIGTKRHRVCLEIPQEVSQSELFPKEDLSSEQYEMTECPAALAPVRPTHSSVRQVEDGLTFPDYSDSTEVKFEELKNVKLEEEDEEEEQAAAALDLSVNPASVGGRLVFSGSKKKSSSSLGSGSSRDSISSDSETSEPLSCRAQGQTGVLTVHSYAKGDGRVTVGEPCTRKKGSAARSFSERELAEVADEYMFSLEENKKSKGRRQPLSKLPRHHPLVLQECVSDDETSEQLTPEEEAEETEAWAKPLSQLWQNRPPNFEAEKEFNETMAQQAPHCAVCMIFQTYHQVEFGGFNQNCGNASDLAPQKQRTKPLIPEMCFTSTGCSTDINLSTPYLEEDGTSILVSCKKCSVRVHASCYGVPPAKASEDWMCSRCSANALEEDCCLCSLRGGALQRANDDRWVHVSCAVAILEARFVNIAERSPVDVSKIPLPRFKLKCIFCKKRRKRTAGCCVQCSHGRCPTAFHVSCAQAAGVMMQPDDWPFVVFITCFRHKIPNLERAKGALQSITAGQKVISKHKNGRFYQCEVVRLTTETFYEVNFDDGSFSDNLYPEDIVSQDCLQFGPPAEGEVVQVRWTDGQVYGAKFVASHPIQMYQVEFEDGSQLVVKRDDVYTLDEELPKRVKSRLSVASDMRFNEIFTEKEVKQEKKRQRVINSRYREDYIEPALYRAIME
Sfp PPTase inh – inhibitors of Bacillus subtilis Sfp phosphopantetheinyl transferase. 310,000 tested, 3.5% active. Q9F4F7. Biochemical Sfp PPTase activity, qHTS. AID 1490. Potency, µM, hits mostly inhibitors;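 note: the enzyme is Sfp with the accession as filed and its product quenches rhodamine fluorescence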
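After 15 min at room temperature with compound, 15 nM Sfp received 5 uM rhodamine-CoA plus 12.5 uM BHQ-2-ybbR (50 mM Hepes pH 7.6, 10 mM MgCl2). Rate came from the fluorescence difference over 30 min, ex 525/em 598 nm.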
HP1b binding inh – HP1-beta chromodomain-methylated histone interaction inhibition | 390,000 tested, 0.56% active | Potency, µM (doses to about 114 µM), most hits filed as inhibitors | AlphaScreen HP1-beta / biotin-H3K9me3 peptide binding | AID 540317; note: nearly all actives have a fitted effect of over 70% in size
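Compound inhibition of the preformed complex between 50 nM HP1-beta and 50 nM biotinylated H3K9me3 peptide was read by AlphaScreen. Buffer was PBS pH 7.4 with 0.01% Tween-20. Incubations ran 30 min at room temperature, with 10 ug/mL donor/acceptor beads.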
L3MBTL1 inh – inhibitors of human L3MBTL1; AID 485360; AlphaScreen L3MBTL1–H3K9me1 peptide binding; Q9Y468; 230,000 tested, 0.66% active; Potency, µM (doses to about 57.1 µM), usual class: inhibitors; note: nearly all actives have a fitted effect of over 60% in size
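Displacement of a biotinylated histone H3(1-15) peptide monomethylated at Lys9 (75 nM) from L3MBTL1 (50 nM) was measured by AlphaScreen after a 30 min room-temperature compound incubation; cefsulodin titration served as intraplate control.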
G9a block – G9a (human) methyltransferase inhibition. Q96KQ7. G9a H3K9 monomethylation, AlphaScreen, 2 h. Potency, µM (doses to about 102 µM), actives largely listed as inhibitors. 350,000 tested, 8.8% active. AID 504332; note: nearly all actives have a fitted effect of over 75% in size
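Signal arises when biotinylated H3K9 peptide, once monomethylated, bridges streptavidin donor and antibody-captured acceptor beads. Enzyme at 20 nM was preincubated 15 min with test compounds; peptide 500 nM and SAM 20 uM then reacted for 2 h.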
BAZ2B block – blocks human BAZ2B | 360,000 tested, 4.4% active | Potency, µM (series often up to 114 µM), actives largely listed as inhibitors | AID 504333 | AlphaScreen BAZ2B-H3K14Ac peptide displacement | Q9UIF8; note: nearly all actives have a fitted effect of over 60% in size
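Complex of BAZ2B and biotin-H3K14Ac (50 nM apiece) forms over 30 min at RT, then faces library compounds up to 110 uM for another 30 min; AlphaScreen beads added, 20 min dark incubation, luminescence read.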
Numbers stand for hits; i = inactive; ? = inconclusive; nt = no result given; [ ] = another dose, or the depositor's remark. Calls come from the whole dose curve; as a rule, active = well fitted curve in the direction sought with a large enough effect; inconclusive = small, poorly fitted or top-dose-only effect, or another doubt; inactive = no such curve, though single readings can be large; an effect the other way counts as inactive or inconclusive.

SMILES	JMJD2A Tudor inh	Sfp PPTase inh	HP1b binding inh	L3MBTL1 inh	G9a block	BAZ2B block
COC(=O)c1ccccc1OCCCCN1CC(C)OC(C)C1 (stereo not drawn)	1.8µM	?	?	i	3.5µM	35µM
CCOC(=O)c1c(Nc2ccc(OC)cc2)nnc(-c2ccccc2)c1-c1ccccc1	?	nt	i	nt	7.9µM	?
CC(C)(C)C(CN1CCCC1)OC(=O)c1ccccc1 (stereo not drawn)	i	i	i	nt	i	i
Cc1cc(Cl)ccc1NC(=O)CCC(=O)O	i	i	i	i	i	i
COc1ccccc1N1CCN(c2nc(C)nc3c2oc2ccccc23)CC1	44.7µM	25.1µM	i	i	39.8µM	50.1µM
N#CC1=C(N)NC(SCC(=O)Nc2ccc(Br)cc2)=C(C#N)C12CCCCC2	?	i	i	nt	71µM	?
CCOc1c(Cl)cc(Cl)cc1CNCCNCCO	?	i	i	i	50µM	i
C[C@H](NC(c1cccc2nc(O)c(O)nc12)P(=O)(O)O)c1ccc(Br)cc1 (stereo partly drawn)	nt	i	nt	nt	nt	nt
O=C(c1ccco1)N1CCN(S(=O)(=O)c2ccc(Br)s2)CC1	i	?	i	i[11.4 µM]	13µM	i
O=C(O)COCC(=O)NCc1csc2ccccc12	i	i	i	i	50µM	i
Cc1ccccc1NC(=O)c1cccc(S(=O)(=O)Nc2cccc(C(=O)O)c2)c1	i	i	i	i	nt	i
COC(=O)c1[nH]c2ccccc2c1NS(=O)(=O)c1ccc(F)c(C)c1	i	i	i	i	?	i
Cc1nnc(SCC(=O)Nc2ccc([N+](=O)[O-])cc2)n1C	i	i	i	i	nt	i
O=C1C2C3c4ccccc4C(c4ccccc43)C2C(=O)N1Cc1cccnc1 (stereo not drawn)	i	i	i	i	i	i
C(=N\NC1=Nc2cccc3cccc1c23)/c1ccccn1	?	45µM	i	i	i	?
Cc1ccc(-n2nnnc2C(Cl)(Cl)c2nnnn2-c2ccc(C)cc2)cc1	i	3.2µM	?	i	?	?
COc1cc(OC)c(N(C)C(=O)c2c(C)oc3ncn(CC(C)C)c(=O)c23)cc1Cl	i	nt	i	nt	i	i
COC(=O)[C@]1(Cc2ccccc2)N[C@H](CN(C)C(=O)c2ccccc2)[C@@H]2C(=O)N(Cc3ccccc3)C(=O)[C@@H]21	i	nt	i	i	nt	nt
COCCN(C(=O)CSc1nc2ccccc2c(=O)n1CC(C)C)c1c(N)n(Cc2ccccc2)c(=O)[nH]c1=O	i	i	i	nt	?	i
COc1ccc(Br)cc1CN1CCN(S(=O)(=O)Cc2ccccc2)CC1	8.9µM	i	?	nt	20µM	i
CCOc1ccc2nc(NC3=NC(c4ccc(OC)cc4)CC(=O)N3)nc(C)c2c1 (stereo not drawn)	79.4µM	22.4µM	?	i	10µM	i
CC/C(=N\Nc1ccccc1[N+](=O)[O-])c1ccc(O)cc1	14µM	?	13µM	25µM	nt	6.3µM
Cc1cccc(NC(=O)c2cccc(S(=O)(=O)Nc3c(C)n(C)n(-c4ccccc4)c3=O)c2)c1	i	nt	i	nt	nt	nt
S=c1[nH]nc(-c2ccccc2)n1/N=C/c1ccc(Cl)cc1	?	i	i	nt	2.5µM	i
CN(C)CCCN1C(=O)c2oc3ccc(Cl)cc3c(=O)c2C1c1cccnc1 (stereo not drawn)	i	i	i	i	50µM	i
SMILES	JMJD2A Tudor inh	Sfp PPTase inh	HP1b binding inh	L3MBTL1 inh	G9a block	BAZ2B block
CC(=O)Nc1ccc(S(=O)(=O)Nc2cc(C)cn(Cc3ccccc3)c2=O)cc1	25µM	i	i	nt	i	i
CCN(CC)c1ccc(/C=N/N2CCN(Cc3ccccc3)CC2)cc1	22µM	i	?	nt	10µM	14µM
CN(Cc1ccon1)C(=O)CC1C(=O)NCCN1Cc1ccccc1C(F)(F)F (stereo not drawn)	i	i	i	nt	i[12.7 µM]	i
CCn1c2ccccc2c2cc(NC(=O)c3cc(OC)c(OC)c(OC)c3)ccc21	i	i	i	i	i	i
COc1ccc2c(c1)C(=O)[C@@H](OC(=O)Nc1cc(OC)c(OC)c(OC)c1)[C@H](c1ccc(OC)c(Br)c1)O2	nt	i	nt	nt	nt	nt
O=C1CC(N2CCN(c3ccccc3)CC2)C(=O)N1c1ccc2c(c1)OCCO2 (stereo not drawn)	i	i	i	nt	i	i
Cc1ccc(CCNC(=O)CS(=O)Cc2nc(-c3ccccc3Cl)oc2C)cc1 (stereo not drawn)	i	i	i	nt	50µM	i
COc1ccc(OCc2nnc3n2N=C(c2ccc(OC)cc2)CS3)cc1	?	i	i	nt	50µM	i
CCN(CC)C(=O)CSc1nnc(COc2cccc(C)c2)n1C	nt	i	nt	i	i[12.7 µM]	i
Cc1cc(=O)c(C(=O)O)cn1-c1ccc(C(C)C)cc1	i	i	i	i	44.7µM	?
Cc1ccc2cc(CN(Cc3cccs3)C(=O)c3ccco3)c3nnnn3c2c1C	nt	i	nt	i	i	i
O=C(O)c1ccc(-c2ncc[nH]2)cc1	20µM	i	i	i	i	i
CC(C)(C)NC(=O)CSc1nnc(-c2ccncc2)n1Cc1ccccc1	i	i	i	nt	i[12.7 µM]	i
CSc1ccc2nnc(-c3ccc(C)cc3)n2n1	i	nt	i	nt	nt	nt
COc1cc(/C=C2\SC(=S)N(NS(=O)(=O)c3ccccc3)C2=O)ccc1O	?	i	?	i	40µM	?
COc1cccc(CNC(=O)CSc2cc(C)[nH]c(=O)n2)c1	i	nt	i	nt	i	i
O=C(NCCNC1CCCCC1)c1ccco1	3.55µM	i	?	nt	44.7µM	?
CCn1c(C)c(C)c2cc(C(=O)N3CCCC3)ccc21	i	i	i	nt	i	i
COc1ccccc1C1CC(=O)Oc2c(C(C)C)ccc(C)c21 (stereo not drawn)	i	i	i	i	i	nt
Cc1ccc(CN2CCNC(=O)C2CC(=O)NC2CCCCCC2)cc1 (stereo not drawn)	i	i	i	nt	56µM	i
CCc1ccc(NC(=O)N(C2CCCCC2)C(C)c2cccnc2)cc1 (stereo not drawn)	i	i	i	nt	i[12.7 µM]	i
CC(C)OP(=O)(OC(C)C)C1(NS(=O)(=O)c2ccc(Cl)cc2)C=C(Cl)C(=O)C(Cl)=C1	i	89.1µM	i	nt	nt	?
O=C(/C=C/c1ccco1)NC(=S)Nc1cccc(C(=O)O)c1	20µM	79µM	20µM	nt	8.9µM	32µM
FC(F)(F)c1ccccc1CN1CCC(Cc2ccccc2)CC1	13µM	i	?	i	22µM	i
CC(=O)N1CCC2(CCN(Cc3ccncc3)CC2)CC1	nt	i	nt	nt	i[12.7 µM]	nt
O=C1c2[nH]nc(-c3ccccc3O)c2C(c2ccc(F)cc2)N1Cc1ccco1 (stereo not drawn)	?	i	i	nt	i[12.7 µM]	?
Oc1ccc(CN2CCN(c3ccccc3)CC2)c2cccnc12	i	i	i	i	3.2µM	?
CCC1CCCCN1C(=O)CCS(=O)(=O)c1cc2c(cc1C)NC(=O)CO2 (stereo not drawn)	?	nt	?	nt	8.9µM	?
CC(C)c1nc(SCC(=O)Nc2nccs2)c2ccccc2n1	?	i	i	nt	i	i
CC(C)CCNC(=O)C(c1ccc(O)cc1)N(Cc1ccco1)C(=O)CCC(=O)Nc1nccs1 (stereo not drawn)	i	i	i	nt	i	i
